Key:
Assay in all cases: PBM binding z-score (relative to random genomic background probes); higher = stronger binding; sequences stand for … in GC…GCGATTGACAGCGTAGAATGAAGG
[1] = system: RARb homodimer (NR concentration 270 nM)
Outline: (§1)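 Scanned fluorescence from custom Agilent 4×180K protein-binding microarrays was regression-normalized. Binding z-scores use random background probes as reference. Ligand-free nuclear receptor dimers were incubated on the arrays for 1 h and detected with antibodies against each partner (one per run).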

[2] = system: RARg:RXRa (NR concentration 270 nM, RXRa partner concentration 90 nM)
Outline: as §1

[3] = system: RARg homodimer (NR concentration 270 nM)
Outline: as §1

[4] = system: RXRa DBDmut IVT, anti-RXR (DBD mutation: RXRa K156A/R161A, NR concentration 90 nM)
Outline: as §1

[5] = system: RXRa homodimer (NR concentration 180 nM)
Outline: as §1

[6] = system: THRa:RXRa (NR concentration 90 nM, RXRa partner concentration 90 nM)
Outline: as §1

[7] = system: THRa homodimer (NR concentration 90 nM)
Outline: as §1

[8] = system: VDR:RXRa (NR concentration 270 nM, RXRa partner concentration 90 nM)
Outline: as §1

[9] = system: VDR homodimer (NR concentration 270 nM)
Outline: as §1

Row | Sequence | PBM binding z-score [1] | PBM binding z-score [2] | PBM binding z-score [3] | PBM binding z-score [4] | PBM binding z-score [5] | PBM binding z-score [6] | PBM binding z-score [7] | PBM binding z-score [8] | PBM binding z-score [9]
1 | TCTTGTAGGTCAAGCAGGTTAAGAAAGCCTGAGT | 3.48 | 4.8 | 5.5 | 1.7 | 4.02 | 3.08 | 0.641 | 5.16 | 1.49
2 | TAGCCCAGGTCATTCAGGGGCCAGTATAGAAAGC | 3.34 | 6.39 | 4.29 | 2.4 | 3.39 | 3.71 | 1.48 | 3.65 | 2
3 | CCGACTGGGGCAAAGGTTGCCATACTCAGTACGA | 0.697 | 1.32 | 0.395 | -0.142 | 1.32 | 0.333 | -0.54 | 0.133 | 0.111
4 | TCTAGCAGGCCCGAGGGTCACTCAAGAGGTACGG | 2.43 | 2.27 | 1.72 | 0.126 | 2.42 | 1.67 | -0.376 | 1.14 | 0.268
5 | CCTTACGGGTCACGAGGTTATGGCACGACGAGCG | 3.8 | 6.05 | 5.55 | 1.3 | 6.91 | 3.72 | 1.19 | 4.99 | 1.71
6 | GTACCAAGATGAATAGGTCGTTGATGAGTAGGCG | 0.283 | 0.181 | 0.272 | -0.187 | 0.691 | 0.143 | -0.535 | -0.0191 | -0.179
7 | GCTATTAGTTGAAAGGGCAACCCAATGATTCTCG | 1.98 | 1.31 | 1.34 | 1.09 | 1.3 | 0.458 | -0.122 | 0.662 | 0.235
8 | TAGCCTAGGTCAGGTCGGGCCAGTATACGCTATA | 2.67 | 2.95 | 4.12 | -0.81 | 1.62 | 3.92 | 0.761 | 1.03 | 0.0294
9 | CTCGCAAGGTCGGTTGAGGTGAGTATACGGATAA | 1.72 | 1.27 | 1.25 | 0.828 | 1.01 | 4.74 | 1.75 | 1.21 | 0.439
10 | TAGCCTAGGTCATGCGGGCCTGTATAGTGTCGGC | 2.91 | 3.78 | 4.07 | 0.686 | 2.87 | 3.03 | 1.05 | 1.75 | -0.143
11 | AGAACGAGGGCAATGAGTGGATAGCACGGGTGGC | 0.709 | 0.805 | 1.49 | 1.05 | 0.694 | 0.576 | -0.226 | 1.49 | 0.818
12 | CGAAGGAGGGCATGAGTTGATAGCAAATGCCGAT | 0.409 | 0.997 | 1.45 | 0.567 | 0.619 | 0.292 | -0.803 | 0.513 | 0.969
13 | ACTATTAGTTGAGACAAGGGCAACCGATAGGTTG | 1.01 | 0.568 | 0.799 | 0.0242 | 0.407 | 1.96 | -0.191 | 0.191 | 0.496
14 | CCGACGGGGGCATAAGGTTACCATAAGCCAGCCC | 2.78 | 4.76 | 3.14 | 2.15 | 3.62 | 3.58 | 1.76 | 3.5 | 2.1
15 | CCTACTGGGCCACGACAGGTCATTGATTCAGTGA | 2.31 | 1.95 | 1.52 | -0.438 | 1.56 | 2.74 | 0.324 | 1.32 | 0.706
16 | CCTCGGAGGACAGAAGGTCAGAACTGTCCGCTTT | 3.17 | 2.9 | 2.58 | 0.39 | 1.43 | 1.85 | 0.203 | 0.995 | 0.761
17 | CAAACTAGGTCACGAAAGATCAAAGTCGAATGAC | 3.2 | 4.8 | 5.53 | 1.99 | 4.09 | 3.49 | 1.43 | 3.03 | 0.583
18 | TCTTGTAGATCAAGCAGGTTAAGAAAGCCTGAGT | 0.31 | 0.0826 | -0.299 | 0.319 | 0.444 | 0.331 | -0.339 | 0.61 | 0.113
19 | CCTCCGAGGACAGAAGGTCAGAGCTGTCCGCTTT | 3.67 | 3.52 | 3.34 | 0.589 | 2.37 | 2.76 | 1.17 | 1.36 | 0.494
20 | TCGAGTAGGTTAGTCGTGGCATTCAGCCAACATA | -0.359 | -0.49 | -0.451 | -0.0351 | -0.388 | -0.461 | -1.11 | -0.0269 | -0.659
21 | TCTTGTAGATCAATAGAGCTTAAGAAAGTGCGCT | -1.12 | -0.405 | -0.425 | -0.034 | -0.343 | -0.676 | -1.11 | -0.108 | -0.773
22 | ATACCAAGTTGATCGTGAGGTCGTTGATACTAAC | 1.39 | 1.26 | 0.677 | 1.34 | 1.08 | 2.75 | 2.33 | 2.68 | 3.08
23 | CGAACTAGGACATTGACAGGACAGTGAATAGTAA | 0.469 | 0.496 | 0.642 | 0.451 | -0.322 | 0.858 | 0.623 | -0.192 | 0.546
24 | CCTACTGGGCCATTCATAGGTCATTGATCATATG | 2.77 | 2.41 | 1.78 | 0.112 | 1.56 | 1.6 | 0.0409 | 1.24 | 0.415
25 | CAAACTAGGTCACCGGAAGTTCAAAGTCCGCATG | 4.69 | 7 | 6.24 | 2.68 | 4.64 | 3.85 | 2.14 | 6.24 | 4.8
26 | CATCGGAGGACAGAAGGTCAGAGCTGTCCGCTTT | 3.44 | 3.28 | 2.93 | -0.108 | 1.8 | 2.07 | 0.044 | 1.06 | 0.139

Row | Sequence | PBM binding z-score [1] | PBM binding z-score [2] | PBM binding z-score [3] | PBM binding z-score [4] | PBM binding z-score [5] | PBM binding z-score [6] | PBM binding z-score [7] | PBM binding z-score [8] | PBM binding z-score [9]
27 | CTCGAAAAGTCGTGCTCAGGTGAGTATACCAAAC | 0.216 | 0.157 | -0.0265 | 0.322 | 0.0508 | 1.75 | 0.807 | -0.141 | -0.43
28 | ATCTCTAGGTAAAAGTTCAGTGTATCCCGAGGAT | 2.33 | 1.84 | 2.05 | 1.12 | 1.49 | 1.43 | 0.678 | 1.56 | 2.3
29 | CGAACTAGGTCAGAACAGGACCGTGAAGGATGAT | 1.66 | 2.43 | 3.01 | 0.494 | 1.17 | 1.56 | -0.264 | -0.102 | -0.342
30 | ATAGGTAGGTTAGCTGGGGTCATTCAGACTAGGC | 4.09 | 4.35 | 3.5 | 2.2 | 5.46 | 5.2 | 3.51 | 6.28 | 5.44
31 | CTACCAAGGTGAACAAGGTCGATGATTACTATTC | 2.03 | 1.58 | 1.71 | 0.696 | 1.61 | 2.89 | 1.41 | 4.83 | 0.758
32 | GCAGACAGGTGAGACGCAGGTAACTCAGGGTGGC | -0.0826 | 0.237 | 0.034 | -0.867 | 0.28 | 0.763 | -0.588 | -0.432 | -0.464
33 | GCTAGTTGGTCAGTAAAAGGTCCCACACCGGTCG | 1.08 | 0.163 | 0.286 | -0.751 | -0.112 | -0.281 | -0.0359 | -0.352 | -0.387
34 | ACAGACAGGTCAGTGAAGGTAACTCAGCTGGACG | 2.48 | 3.33 | 4.21 | 0.616 | 2.23 | 3.86 | -0.151 | 1.41 | -0.256
35 | CCTACTGGGCCATTCAGAGGTGATTGATCATATG | 0.207 | 0.611 | 0.223 | -0.252 | 0.178 | 0.505 | -0.356 | -0.104 | -0.44
36 | TAGCCTAGGTCATTCAGGGGCCAGTCTAGAAAGC | 3.1 | 5.97 | 4.33 | 1.66 | 2.98 | 3.27 | 0.478 | 2.76 | 1.43
37 | TAGCCTAGGTCAGATGGGGCCAGTATACGCTATA | 2.71 | 2.98 | 3.65 | -0.279 | 1.62 | 4.6 | 0.386 | 2.69 | 0.0236
38 | TCTGCTAGGTCAGTTGATCAGCTAACGAGCTGCC | 2.08 | 2.57 | 3.41 | 0.576 | 0.945 | 1.28 | 0.115 | 0.135 | -0.722
39 | GCTGCTAGGTCAGTTTGGTCAGCTAACGGGTACG | 2.43 | 2.29 | 3.29 | 0.863 | 0.8 | 1.36 | 0.147 | 0.529 | 0.564
40 | CCTACTGGGCTAAAAAGGTCATTGATGCCGATAA | 4.14 | 4.08 | 3.54 | 0.543 | 4.39 | 3.01 | 0.22 | 4.33 | 2.22
41 | TTACCAAGGTGAGCCGAGGTCGTTGATCCAACTC | 1.75 | 1.67 | 1.38 | -0.0655 | 1.77 | 4.53 | 1.49 | 4.51 | 1.98
42 | TCATGTAGGTAAAAGGTGAAAGTCGGTGTGGTAA | 2.05 | 1.81 | 0.855 | 1.49 | 2.61 | 1.75 | 0.569 | 1.57 | 0.332
43 | CTCGAAAGGTCGGTTGAGGTGATTATACGGATAA | 2 | 2.51 | 2.53 | 0.846 | 2.12 | 4.96 | 1.15 | 3.1 | 0.404
44 | CATACGGGGTCAGCTAGGCCAGAGTAGGGACGGC | 4 | 6.37 | 6.46 | 3.01 | 7.61 | 3.98 | 1.61 | 6 | 3.27
45 | TCTTGTAGATCAGCAGGTAAAGAAAGCTGGCCAA | -0.48 | -0.342 | -0.709 | 0.623 | 0.124 | -0.108 | -0.515 | -0.142 | -0.431
46 | AGAATGAGGTTACCTAAGATCAGGGAAACGCTTG | 0.84 | 2.05 | 1.65 | 0.932 | 2.66 | 3.93 | 1.05 | 1.47 | 0.305
47 | TGAATGAGGTTAAAGATCTGGGAACGTGGCGTCG | 0.638 | 1.65 | 1.42 | 1.24 | 2.49 | 2.26 | 0.597 | 1.31 | 0.872
48 | TCTTGCAGATCAAAGGTTAAGAAAGCCGAAGCCT | 1.18 | 1.47 | 0.521 | 0.00809 | 3 | 1.26 | -0.786 | 1.3 | -0.402
49 | GCTAGGAGGCCATTTGGGTCACTCAATGACGGGC | 2.18 | 1.5 | 2.23 | 0.724 | 0.924 | 2.33 | 0.78 | 1.83 | 1.29
50 | TGAATGAGGTTATAAGATAAGGGAACGTTGCAAA | 0.00548 | 1.36 | 1.01 | 0.619 | 1.79 | 1.68 | 0.04 | 0.811 | 0.0331
51 | TAGCCTAGGTCACTGGGCCAGTATAGTACGCATC | 3.06 | 3.92 | 4.68 | 0.296 | 2.8 | 2.92 | 0.878 | 1.45 | 0.192
52 | TAGCCTAGGTCATTCAGGGGCCAGTTTAGAAAGC | 3.42 | 5.71 | 4.11 | 1.65 | 2.56 | 3.67 | 0.971 | 3.16 | 1.28
